Test results published in PubChem BioAssay (Tox21).
Inconclusive results are not listed. Active and inactive are the calls of the source. Unless noted, the call rests on the fitted dose curve; in most records, active means well fitted curve in the direction sought with a large enough effect in the repeat runs; inconclusive means weak or mixed curves; inactive means no such curve, though single readings can be large; an effect the other way counts as inactive or inconclusive.

Columns and labels:
[1] = qHTS assay to identify small molecule antagonists of the glucocorticoid receptor (GR) signaling pathway - cell viability counter screen (AID 720693); further: nearly all actives have a fitted effect of over 55% in size
[2] = qHTS assay for identifying genotoxic compounds that show differential cytotoxicity against isogenic chicken DT40 cell lines with known DNA damage response pathways - wild type cell line (AID 743012); further: nearly all actives have a fitted effect of over 60% in size; further: potency means the concentration at half of the fitted maximal effect
Method in brief: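 Cytotoxicity in repair-proficient parental chicken DT40 cells serves as the comparator for Rad54/Ku70- and Rev3-deficient lines. Cells were exposed to compounds for 40 h at 37 C/5% CO2, and ATP-based luminescence (CellTiter-Glo) measured viability.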

[3] = qHTS assay for identifying genotoxic compounds that show differential cytotoxicity against isogenic chicken DT40 cell lines with known DNA damage response pathways - Rev3 mutant cell line (AID 743014); further: nearly all actives have a fitted effect of over 55% in size; further: potency means the concentration at half of the fitted maximal effect
[4] = qHTS assay for identifying genotoxic compounds that show differential cytotoxicity against isogenic chicken DT40 cell lines with known DNA damage response pathways - Rad54/Ku70 mutant cell line (AID 743015); further: nearly all actives have a fitted effect of over 60% in size; further: potency means the concentration at half of the fitted maximal effect
[5] = qHTS assay to identify small molecule antagonists of the androgen receptor (AR) signaling pathway - cell viability counter screen (AID 743033; further: nearly all actives have a fitted effect of over 45% in size)
[6] = biological target: Androgen receptor (Homo sapiens) (UniProt P10275); assay: qHTS assay to identify small molecule antagonists of the androgen receptor (AR) signaling pathway (AID 743035; active means well fitted inhibition curve with a large enough effect in the signal ratio in the repeat runs, not every such curve was filed as active; the % refers to the signal ratio; further: potency means the concentration at half of the fitted maximal effect)
Method in brief: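 Steps: seed AR-UAS-bla GripTite HEK293 cells, incubate 4 h at 37C; pin in test compound, then add agonist R1881; incubate 16 h at 37C; add LiveBLAzer B/G FRET substrate, 2 h at room temperature; read fluorescence.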

[7] = biological target: Androgen receptor (Homo sapiens) (UniProt P10275); assay: qHTS assay to identify small molecule agonists of the androgen receptor (AR) signaling pathway (AID 743036; active means well fitted activation curve with a large enough effect in the signal ratio in the repeat runs, with a control signal flat, not every such curve was filed as active; the % refers to the signal ratio)
Method in brief: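 In this Tox21 qHTS, 2,000 HEK293 AR-bla cells per well were incubated with compounds for 16 h at 37C and 5% CO2. Fluorescence intensity was recorded 2 h after adding LiveBLAzer B/G FRET substrate at room temperature.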

[8] = biological target: Androgen receptor (Homo sapiens) (UniProt P10275); assay: qHTS assay to identify small molecule agonists of the androgen receptor (AR) signaling pathway using the MDA cell line (AID 743040; further: nearly all actives have a fitted effect of over 20% in size)
Method in brief: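 Cell-based luciferase reporter: MDA-kb2, MMTV promoter (AR + GR response elements). 16 h compound exposure at 37C; ONE-Glo, 30 min RT, luminescence.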

[9] = qHTS assay to identify small molecule antagonists of the androgen receptor (AR) signaling pathway using the MDA cell line - cell viability counter screen (AID 743041; further: nearly all actives have a fitted effect of over 45% in size)
Method in brief: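 In this qHTS counter assay, fluorescence intensity after CellTiter-Fluor addition indicated viability of MDA-kb2 AR-luc cells given compounds and R1881 for 16 h at 37C.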

[10] = biological target: Androgen receptor (Homo sapiens) (UniProt P10275); assay: qHTS assay to identify small molecule antagonists of the androgen receptor (AR) signaling pathway using the MDA cell line (AID 743042; further: nearly all actives have a fitted effect of over 55% in size; further: potency means the concentration at half of the fitted maximal effect)
Method in brief: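 MDA-kb2 cells (human breast carcinoma, stably carrying an MMTV-luciferase reporter responsive to AR and GR) were plated at 3,000 cells/well and preincubated 5 hr at 37C, then given compound plus R1881 agonist for 16 h. ONE-Glo luminescence was read.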

[11] = qHTS assay to identify small molecule antagonists of the thyroid receptor (TR) signaling pathway - cell viability counter screen (AID 743064); further: nearly all actives have a fitted effect of over 50% in size
Method in brief: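 Counter screen for cytotoxicity: compound plus T3 (1 nM final) on GH3.TRE-Luc cells, 23.5 h at 37 °C, then fluorescence viability readout with CellTiter-Fluor.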

[12] = test system: thyroid hormone receptor (rat, GH3 cells); assay: qHTS assay to identify small molecule agonists of the thyroid receptor (TR) signaling pathway (AID 743066; calls by dose curve)
[13] = biological target: Estrogen receptor (Homo sapiens) (UniProt P03372); assay: qHTS assay to identify small molecule antagonists of the estrogen receptor alpha (ER-alpha) signaling pathway (AID 743069; active means well fitted curve in the direction sought with a large enough effect in the signal ratio in the repeat runs, not every such curve was filed as active; the % refers to the signal ratio)
Method in brief: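 A 17beta-estradiol challenge was applied right after compound transfer to ER-alpha-UAS-bla HEK293 cells previously kept in charcoal-stripped serum. Plates stood 18 hr at 37C and 5% CO2; fluorescence was read following 2 hr FRET substrate loading at room temperature.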

[14] = biological target: Estrogen receptor (Homo sapiens) (UniProt P03372); assay: qHTS assay to identify small molecule agonists of the estrogen receptor alpha (ER-alpha) signaling pathway (AID 743075; calls by dose curve;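 further: HEK293 GripTite cells with ER-alpha and UAS-driven beta-lactamase reporter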)
[15] = qHTS assay to identify small molecule antagonists of the estrogen receptor alpha (ER-alpha) signaling pathway using the BG1 cell line (AID 743080; calls by dose curve;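 further: BG1 cells stimulated with 17beta-estradiol alongside compound; nearly all actives have a fitted effect of over 25% in size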; further: potency means the concentration at half of the fitted maximal effect; on activity change, negative = inhibition: series mostly up to about 70 µM)
Method in brief: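 Quantitative HTS on the Tox21 10K library: BG1 cells with endogenous ER-alpha and ERE-luciferase reporter, 17beta-estradiol stimulation, 21.5 h compound exposure, luminescence endpoint with parallel fluorescence cytotoxicity counter-read.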

[16] = qHTS assay to identify small molecule antagonists of the estrogen receptor alpha (ER-alpha) signaling pathway using the BG1 cell line - cell viability counter screen (AID 743081);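 further: compound given together with 17beta-estradiol as the ER stimulus; series mostly up to about 70 µM; nearly all actives have a fitted effect of over 45% in size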
[17] = biological target: Aromatase (Homo sapiens) (UniProt P11511); assay: qHTS assay to identify aromatase inhibitors (AID 743083); further: series mostly up to about 70 µM; nearly all actives have a fitted effect of over 55% in size
[18] = qHTS assay to identify small molecule antagonists of the thyroid receptor (TR) signaling pathway (AID 743065)
Method in brief: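 GH3.TRE-Luc rat pituitary cells carrying two TR response elements driving luciferase were plated for 4 h, given compound plus 1 nM T3 (final), and incubated 23.5 h at 37 C. ONE-Glo luminescence measured reporter inhibition; CellTiter-Fluor fluorescence tracked cytotoxicity.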

[19] = qHTS assay to identify small molecule antagonists of the estrogen receptor alpha (ER-alpha) signaling pathway - cell viability counter screen (AID 743074; calls by dose curve;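 further: HEK293 cells carrying ER-alpha-UAS-bla reporter stimulated with 17beta-estradiol; nearly all actives have a fitted effect of over 45% in size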)
[20] = biological target: Estrogen receptor (Homo sapiens) (UniProt P03372); assay: qHTS assay to identify small molecule agonists of the estrogen receptor alpha (ER-alpha) signaling pathway using the BG1 cell line (AID 743079); further: nearly all actives have a fitted effect of over 20% in size
On the % scale 0 is the no-effect control and ±100 the full control effect.

Chain of Androgen receptor (Homo sapiens) (P10275 whole entry, looked up): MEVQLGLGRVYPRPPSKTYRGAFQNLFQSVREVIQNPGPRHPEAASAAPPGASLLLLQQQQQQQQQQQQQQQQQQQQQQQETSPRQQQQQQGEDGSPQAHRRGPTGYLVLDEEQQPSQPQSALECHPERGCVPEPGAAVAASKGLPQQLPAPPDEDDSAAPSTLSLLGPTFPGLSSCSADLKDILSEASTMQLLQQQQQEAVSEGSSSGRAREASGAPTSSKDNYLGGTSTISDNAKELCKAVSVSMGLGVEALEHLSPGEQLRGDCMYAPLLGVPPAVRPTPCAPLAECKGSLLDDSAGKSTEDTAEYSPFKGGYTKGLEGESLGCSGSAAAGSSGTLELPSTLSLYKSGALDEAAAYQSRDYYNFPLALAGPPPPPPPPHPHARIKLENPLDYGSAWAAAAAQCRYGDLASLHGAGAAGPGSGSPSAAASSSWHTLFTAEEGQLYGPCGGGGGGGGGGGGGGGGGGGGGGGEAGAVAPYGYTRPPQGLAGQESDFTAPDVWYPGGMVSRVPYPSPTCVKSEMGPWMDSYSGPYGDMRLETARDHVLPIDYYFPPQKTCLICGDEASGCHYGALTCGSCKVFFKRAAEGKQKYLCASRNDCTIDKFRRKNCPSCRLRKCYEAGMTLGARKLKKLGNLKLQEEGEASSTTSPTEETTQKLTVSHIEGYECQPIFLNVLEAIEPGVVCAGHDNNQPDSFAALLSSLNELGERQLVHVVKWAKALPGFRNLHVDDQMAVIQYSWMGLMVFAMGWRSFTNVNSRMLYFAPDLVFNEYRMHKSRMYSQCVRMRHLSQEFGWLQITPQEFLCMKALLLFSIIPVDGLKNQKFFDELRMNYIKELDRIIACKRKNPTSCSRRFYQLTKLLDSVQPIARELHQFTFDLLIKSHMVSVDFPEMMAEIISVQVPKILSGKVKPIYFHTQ
Chain of Estrogen receptor (Homo sapiens) (P03372 whole entry, looked up): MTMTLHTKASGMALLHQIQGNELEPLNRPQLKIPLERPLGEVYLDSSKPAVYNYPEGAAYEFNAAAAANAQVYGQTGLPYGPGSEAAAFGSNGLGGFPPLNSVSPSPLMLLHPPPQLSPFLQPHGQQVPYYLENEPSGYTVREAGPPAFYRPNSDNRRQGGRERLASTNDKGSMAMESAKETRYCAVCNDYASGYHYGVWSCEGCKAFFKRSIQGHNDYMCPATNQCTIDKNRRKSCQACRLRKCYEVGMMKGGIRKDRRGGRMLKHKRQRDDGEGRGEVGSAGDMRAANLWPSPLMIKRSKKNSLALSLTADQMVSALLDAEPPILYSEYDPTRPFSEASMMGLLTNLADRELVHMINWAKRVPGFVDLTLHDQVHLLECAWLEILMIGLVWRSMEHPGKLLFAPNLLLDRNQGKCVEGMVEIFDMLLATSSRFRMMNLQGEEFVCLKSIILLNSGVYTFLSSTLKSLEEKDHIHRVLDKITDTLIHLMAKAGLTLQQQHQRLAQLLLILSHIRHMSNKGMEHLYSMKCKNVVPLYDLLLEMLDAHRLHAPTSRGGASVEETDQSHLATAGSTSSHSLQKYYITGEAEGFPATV
Chain of Aromatase (Homo sapiens) (P11511 whole entry, looked up): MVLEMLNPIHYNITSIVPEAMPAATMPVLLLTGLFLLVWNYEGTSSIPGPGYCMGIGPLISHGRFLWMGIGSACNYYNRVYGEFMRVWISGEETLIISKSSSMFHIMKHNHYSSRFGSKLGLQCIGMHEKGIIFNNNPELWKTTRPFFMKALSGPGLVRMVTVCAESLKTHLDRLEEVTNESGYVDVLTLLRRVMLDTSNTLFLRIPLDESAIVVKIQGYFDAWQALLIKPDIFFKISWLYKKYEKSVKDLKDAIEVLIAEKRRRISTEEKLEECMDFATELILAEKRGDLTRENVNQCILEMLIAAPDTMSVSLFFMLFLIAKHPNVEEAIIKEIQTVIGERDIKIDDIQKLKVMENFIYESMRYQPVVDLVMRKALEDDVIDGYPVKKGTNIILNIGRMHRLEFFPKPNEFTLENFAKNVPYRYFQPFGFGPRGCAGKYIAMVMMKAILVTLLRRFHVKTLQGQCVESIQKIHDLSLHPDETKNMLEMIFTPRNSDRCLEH

O=C(Nc1ccc(Cl)c(Cl)c1)C1CC1
active: Potency [2] 29.8 µM | Potency [3] 26.6 µM | Potency [4] 29.8 µM | Potency [6] 19 µM | Potency [10] 29.8 µM | Potency [15] 21.1 µM
inactive: outcome [1] | Potency [5] | outcome [7] | outcome [8] | Potency [9] | Potency [11] | outcome [12] | outcome [13] | outcome [14] | outcome [16] | Potency [17]

O=S(O)(O)=S
inactive: viability change, negative = cytotoxic [1] -8.56% [at 7.04 µM] | activity change, negative = cytotoxicity [2] -4.81% [at 8.52 µM] | activity, negative = cytotoxicity [3] 5.56% [at 8.53 µM] | activity change, negative = cytotoxicity [4] -5.32% [at 8.55 µM] | activity change, negative = cytotoxicity [5] 3.7% [at 7.04 µM] | viability change, negative = cytotoxic [9] -5.99% [at 8.47 µM] | activity change, negative = cytotoxic [11] 0% [at 8.44 µM] | activity, negative = inhibition [18] -1.88% [at 8.44 µM] | activation [12] -0.901% [at 8.08 µM] | activity, negative = inhibition [13] 6.18% [at 6.71 µM] | activity, negative = cytotoxicity [19] -12.1% [at 6.72 µM] | activation [14] -2.02% [at 6.71 µM] | activation [20] 6.37% [at 8.47 µM] | activity change, negative = inhibition [15] -6.18% [at 8.47 µM] | activity change, negative = cytotoxicity [16] -1.7% [at 8.47 µM] | activity, negative = inhibition [17] 5.06% [at 8.47 µM]

CC(C)(C)OC(=O)c1ccc(O)cc1
inactive: outcome [1] | Potency [2] | Potency [3] | Potency [4] | Potency [5] | outcome [8] | Potency [9] | Potency [10] | Potency [11] | Potency [18] | outcome [12] | outcome [19] | outcome [16] | Potency [17]

CC1(C)S[C@@H]2[C@H](N=CN3CCCCCC3)C(=O)N2[C@H]1C(=O)O
inactive: outcome [1] | Potency [2] | Potency [3] | Potency [4] | Potency [5] | Potency [9] | Potency [11] | Potency [18] | outcome [12] | outcome [13] | outcome [19] | outcome [14] | Potency [20] | Potency [15] | outcome [16] | Potency [17]

CC(C)=O
inactive: outcome [1] | Potency [2] | Potency [3] | Potency [4] | Potency [5] | Potency [6] | outcome [7] | outcome [8] | Potency [9] | Potency [10] | Potency [11] | Potency [18] | outcome [12] | outcome [13] | outcome [19] | outcome [14] | Potency [20] | Potency [15] | outcome [16] | Potency [17]

O=C(O)CCSSCCC(=O)O
inactive: outcome [1] | Potency [2] | Potency [3] | Potency [4] | Potency [5] | Potency [6] | outcome [7] | outcome [8] | Potency [9] | Potency [10] | Potency [11] | Potency [18] | outcome [12] | outcome [13] | outcome [19] | outcome [14] | Potency [20] | Potency [15] | outcome [16] | Potency [17]

COCCOCCOCCOCCO
inactive: outcome [1] | Potency [2] | Potency [3] | Potency [4] | Potency [5] | Potency [6] | outcome [7] | outcome [8] | Potency [9] | Potency [10] | Potency [11] | Potency [18] | outcome [12] | outcome [13] | outcome [19] | outcome [14] | Potency [20] | Potency [15] | outcome [16] | Potency [17]
